Experimental data published in ChEMBL document CHEMBL1201862, “PubChem BioAssay data set” (2004).
About 1,300 (4.6%) of roughly 28,000 sequences were called active. Rule as the data show it: active = GI50 up to about 1.1 µM and inactive = higher. The entries come from a sample that favours actives as a whole. Entries with a potency or affinity are not part of this list.

The substances below were run on MDA-N.

| Substance | GI50 [µM] |
| --- | --- |
| [Bis(aminomethyl)pentamethylenesilane]tetrachloropaltinum(IV), CHEMBL2146204 | 0.935 |
| [Bis(aminomethyl)pentamethylenesilane]dichloropaltinum(II), CHEMBL2146202 | 2.42 |
| [Bis(aminomethyl)dimethylsilane]tetrachloroplatinum(IV), CHEMBL2146190 | 15.9 |
| [Bis(aminomethyl)tetramethylenesilane]tetrachloropaltinum(IV), CHEMBL2146189 | 2.72 |
| CISPLATIN, CHEMBL11359 | 6.18 |
| [Bis(aminomethyl)tetramethylenesilane]dichloropaltinum(II), CHEMBL2146205 | 6.89 |
